# Only a selection was taken, and hits are over-represented in it overall.
# CBX7 AlphaScr: CBX7 chromodomain binding inhibitors, primary screen, biochemical, AlphaScreen. Chromobox protein homolog 7 (Homo sapiens), O95931. AlphaScreen His6-CBX7 / biotin-H3K27me3 peptide binding; hits give low values. normalised signal (fraction of DMSO) (test concentration not listed). actives 1.1% (n = 66,000). AID 1224903, 2016; in the data active means normalised signal below about 0.5
# Target sequence (O95931 whole entry, looked up): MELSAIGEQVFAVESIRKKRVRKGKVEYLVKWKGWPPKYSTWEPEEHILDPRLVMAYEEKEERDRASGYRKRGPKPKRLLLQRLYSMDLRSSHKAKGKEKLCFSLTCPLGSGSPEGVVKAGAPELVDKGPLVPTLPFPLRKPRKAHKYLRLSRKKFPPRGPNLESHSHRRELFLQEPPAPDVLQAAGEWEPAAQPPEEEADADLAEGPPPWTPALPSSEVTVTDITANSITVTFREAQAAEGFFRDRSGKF
# The depositor's hits bear a star; ! = a repeat was not active.
SMILES,CBX7 AlphaScr
CCOc1ccc(NC(=O)Cn2nc(-c3ccc(OC)cc3)ccc2=O)cc1,0.98
CC(C)(C)n1cnc2cc(NCc3cccc(Br)c3)ccc21,0.75
CCn1c(/C=C/c2ccc(Br)cc2)nc2ccccc2c1=O,1.1
Cc1cccc(Nc2nc(-c3sc(C)nc3C)cs2)c1,0.45*
CC(C)n1cnc2cc(NCc3ccc(Br)cc3)ccc21,0.38*
CCCn1cnc2cc(NCc3ccc(OCC)cc3)ccc21,0.45*
CCOC(=O)c1cnc2c(C(F)(F)F)cccc2c1Nc1ccc(O)cc1,0.8
c1ccc(Nc2nc(-c3cccs3)cs2)cc1,0.9
CCn1cnc2cc(NCc3cccc(OC)c3)ccc21,0.91
Fc1ccc(C(c2ccc(F)cc2)N2CCN(CCCc3c[nH]c4ccccc34)CC2)cc1,0.49*
Cc1ccc2c(c1)N(CCCC(=O)NCc1ccccn1)C(=O)CO2,1.3
CN(C(=O)Cc1nc(N)n[nH]1)C1(C(=O)Nc2ccccc2)CCCCC1,0.027*
Clc1ccc(-c2nc(-c3ccccc3)c(-c3ccccc3)[nH]2)cc1Cl,0.92
COc1ccc(Cn2c(-c3ccc(C)cc3)cc3c2CC(C)(C)CC3=O)cc1,0.8
Cc1ccc(C2NC(C(=O)O)Cc3c2[nH]c2ccccc32)cc1 (stereo unspecified),1
CCCCn1c(C(C)NC(=O)Cc2ccccc2)nc2ccccc21 (stereo unspecified),1
CCC(Cc1ccccc1)NC(=O)CS(=O)(=O)Cc1nc(-c2ccccc2Cl)oc1C (stereo unspecified),0.98
Cc1ccc(-c2noc(CNc3cccc(C)c3)n2)cc1,0.88
Cc1ccc2c(c1)c1c3n2CCN(CCC(N)=O)C3CCC1 (stereo unspecified),0.97
COc1ccc(OCc2nc(C#N)c(N3CCCC3)o2)cc1,0.86
Oc1cccc2nc(-c3ccc(F)cc3)c(-c3ccc(F)cc3)nc12,0.86
COc1ccccc1Nc1cc(C(=O)NCCCN2CCCC2)c2ccccc2n1,1.1
COCc1nnc(NC(=O)c2ccc(S(=O)(=O)N3CCCC3)cc2)o1,0.57
O=C(NCCCc1nc2ccccc2[nH]1)c1ccc(Cl)cc1,1.1
N#Cc1nc(COc2ccc(F)cc2)oc1N1CCC(C(N)=O)CC1,0.99
SMILES,CBX7 AlphaScr
O=C(CS(=O)(=O)c1nc(-c2ccccc2)cn1-c1ccc(Cl)cc1)Nc1ccccc1,0.86
COc1ccc(OC)c(Nc2cc(C(=O)NCCN3CCOCC3)c3ccccc3n2)c1,0.97
COC(=O)c1c[nH]n2c(NC3CCCC3)c(-c3ccc(C)cc3)nc12,0.5
CCc1ccc(-c2csc(Nc3cc(OC)c(Cl)cc3OC)n2)cc1,0.66
Cc1oc(-c2ccc(Cl)cc2)nc1C(=O)NCc1ccc(F)cc1,1
COc1ccc(CNC(=O)c2ccc(CNS(=O)(=O)c3ccccc3)cc2)cc1,0.99
CC(C)(C)n1cnc2cc(NCc3cccc4ccccc34)ccc21,0.6
CCCN(CCC)S(=O)(=O)c1ccc(C(=O)Nc2nnc(-c3ccccc3Cl)o2)cc1,1.1
CC(C)CC(=O)NC(c1cccs1)c1ccc2cccnc2c1O (stereo unspecified),0.1*
CCc1nnc(NC(=O)c2ccc(C(C)(C)C)cc2)s1,0.99
COc1ccc(-c2nnc(NC(=O)c3ccc(S(=O)(=O)N4CCCC4)cc3)o2)cc1,0.56
COc1ccc2cc(CCNC(=O)COc3ccc4ccccc4c3)c(=O)[nH]c2c1,1
COc1ccc(NC(=O)C2CCN(S(=O)(=O)c3ccccc3)CC2)c(OC)c1,1.1
Cc1onc(-c2c(Cl)cccc2Cl)c1C(=O)NC1=NCCS1,0.98
CCCn1c(COc2ccc(Cl)cc2)nc2ccccc21,1.2
COc1ccccc1-c1c(C)nn2c(NCc3ccc(C)cc3)cc(C)nc12,1
COc1ccc(Br)cc1C1C(N2C(=O)c3ccccc3C2=O)C(=O)N1c1ccc(C)cc1 (stereo unspecified),0.96
Cc1ccc(C)c(-c2csc(Nc3ccc(C)c(Cl)c3)n2)c1,0.37*!
CCOc1ccc(NCc2nc3ccccc3n2CCOc2ccccc2)cc1,0.18*
Cn1nc(-c2ccc(C(=O)N3CCOCC3)cc2)c2ccccc2c1=O,1
O=[N+]([O-])c1ccc(-c2nc(-c3ccccc3)c(-c3ccc(F)cc3)[nH]2)cc1,0.66
COc1ccc(CC(=O)NCCc2cc3ccc(C)c(C)c3[nH]c2=O)cc1OC,0.98
Brc1ccc(-c2nc(-c3ccccc3)c(-c3ccc(Sc4ccccc4)cc3)[nH]2)cc1,0.86
Clc1ccc(C(c2ccc(Cl)cc2)N2CCN(CCCc3c[nH]c4ccccc34)CC2)cc1,0.6
COc1ccccc1-c1c(C)nn2c(NCc3cccnc3)cc(C)nc12,1.1
SMILES,CBX7 AlphaScr
CC(C)N(Cc1ccccc1)C(=O)c1ccc2c(c1)NC(=O)c1ccccc1S2,0.85
O=C(Nc1nc(-c2ccncc2)cs1)c1cccc(Oc2ccccc2)c1,0.92
CCCCN(CC)S(=O)(=O)c1ccc(C(=O)Nc2nnc(CC)o2)cc1,0.079*
CCN(CCCNC(=O)c1cc(-c2cccnc2)nc2ccccc12)c1ccccc1,0.98
O=C(Cn1c(N2CCOCC2)nc2ccccc21)c1ccccc1,1.1
O=C(NCCC1=CCCCC1)c1ccc2c(c1)ncn2-c1cccc(F)c1,0.75
CCC(=C(c1ccc(OC)cc1)c1ccc(OC)cc1)c1cn(CCCN(C)C)c2ccccc12,0.27*
COc1cc2c(cc1OC)C(C(=O)N1CCCCCC1)C1c3ccccc3CCN1C2=O (stereo unspecified),1.1
COCCCNC(=O)CSCc1nc(-c2ccccc2Cl)oc1C,1
COc1ccc(-c2nn(C)c3sc(C(=O)N4CC(C)CC(C)C4)cc23)cc1OC (stereo unspecified),1
COc1ccc2[nH]cc(S(=O)(=O)c3ccccc3)c(=O)c2c1,1.2
CCCCCCC(=O)Nc1c2c(nc3c1CCC3)CCCC2,0.91
CC1CC(C)CN(CCCNC(=O)c2ccc3c(c2)NC(=O)c2ccccc2S3)C1 (stereo unspecified),1.1
CC1CCN(Cc2cc(Cl)c3cccnc3c2O)CC1,0*
O=C(O)c1ccc2[nH]c(=O)c(Cc3ccccc3Br)nc2c1,1.1
COc1ccc(Cl)cc1C(=O)Nc1ccc(C)c(-c2nc3ncccc3o2)c1,1.1
CCCCCCCCNC(=O)c1ccc(CNS(=O)(=O)c2ccc(C)cc2)cc1,1.1
Cc1ccc(S(=O)(=O)N(C)c2cccc3cccnc23)cc1,1.1
O=C(NCCc1ccccc1)c1cc(=O)[nH]c2ccc(S(=O)(=O)N3CCOCC3)cc12,1
CCCCn1cnc2cc(NCc3ccc(OCC)cc3)ccc21,0.78
O=C(NCc1ccc(Cl)cc1)C1CC(=O)N(c2ccc(O)cc2)C1 (stereo unspecified),1
CC1CCN(C(=O)c2ccc(C#Cc3ccccc3)cc2)CC1,1.1

# Screening results deposited in PubChem by Bradner/Qi Labs at DFCI.
